Potency and affinity values are given separately. Inconclusive results are not listed. Activity calls are given as the source filed them.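 The calls were made as follows: active = samples whose fitted half-maximal inhibition concentration is no more than ten times the top valid dose tested; inconclusive = flat response between -70 and -30, or invalid curve fit; inactive = flat within 30 of zero, potency above limit, or signal rising.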
target: Trypsin (Sus scrofa) (UniProt P00761); test: porcine trypsin inhibitors, dose response, selectivity assay for Rce1 protease inhibitor project, biochemical, quenched peptide fluorescence, cherry-pick (AID 488789); details: quenched peptide cleavage fluorescence; series mostly up to 10 µM;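 also: more negative means stronger trypsin inhibition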
Sequence (P00761 whole entry, looked up): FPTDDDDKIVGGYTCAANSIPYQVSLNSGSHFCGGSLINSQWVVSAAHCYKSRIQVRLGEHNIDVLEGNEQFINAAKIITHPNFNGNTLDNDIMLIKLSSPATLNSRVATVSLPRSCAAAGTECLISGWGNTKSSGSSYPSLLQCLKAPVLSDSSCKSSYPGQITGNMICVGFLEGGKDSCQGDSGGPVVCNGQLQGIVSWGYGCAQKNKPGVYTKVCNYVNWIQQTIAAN

outcome, inactive:
O=C(CCNS(=O)(=O)c1ccc2[nH]c(=O)oc2c1)NCc1ccccc1
COc1ccccc1-n1c(-c2ccccc2)c[nH]c1=S
COCc1cc(C)n(CC(=O)NCc2ccccc2)c(=O)c1C#N
CCn1cc(/C=C(\NC(=O)c2ccccc2F)C(=O)N2CCOCC2)c2ccccc21
O=C(Nc1ccccc1N1CCOCC1)C1CCN(S(=O)(=O)c2ccc(F)cc2)CC1
CCCn1c(O)c(N=NC(=O)CNC(=O)Cc2ccc(OC)cc2)c2ccccc21
COc1ccccc1NC(=O)Cc1nnc(SCC(=O)Nc2nccs2)n1C
c1coc(-c2ccnc3ncnn23)c1
COc1ccc([N+](=O)[O-])cc1CSc1ccccn1
COc1ccc(N2CCN(C(=O)c3cc(-c4cccs4)nc4ccccc34)CC2)cc1
NC(=O)[C@@H]1CC2(CC(c3cccc(NC(=O)CC(c4ccccc4)c4ccccc4)c3)=NO2)CN1C(=O)c1ccc(Cl)cc1 (some centres not stated)
CCN(CC)CCN(C(=O)c1ccc2ccccc2c1)c1nc2ccc(F)cc2s1
CN(C)c1ccc(/C=N/NC(=O)CNC(=O)c2ccco2)cc1
COc1ccc(-c2cn3ccccc3n2)cc1[N+](=O)[O-]
COc1cccc(-c2c(C(=O)N/N=C/c3sccc3C)nnn2-c2nonc2N)c1
CC(C)CC(=O)NC(=S)Nc1ccc(S(=O)(=O)Nc2nccs2)cc1
O=C(COc1ncnc2cc([N+](=O)[O-])ccc12)NC(=O)NC1CCCCC1
COc1cccc(-c2csc(N3CCN(C(=O)NC45CC6CC(CC(C6)C4)C5)CC3)n2)c1
O=[N+]([O-])c1ccc(-c2cnc(SC(c3ccccc3)c3ccccc3)[nH]2)cc1
COc1ccc(OC)c(Cc2nnc(CCC(=O)N3CCN(C4CCCC4)CC3)o2)c1
CCCCN(CC)CCNC(=O)c1cc2c(-c3ccc(Cl)cc3)nn(C)c2s1
O=C(COC(=O)c1ccccc1Cc1ccccc1)NC1CCS(=O)(=O)C1 (configuration not stated)
CCOc1ccc(-n2c(SCc3ccc([N+](=O)[O-])cc3)nnc2-c2ccc(OC)cc2)cc1
Oc1c(N=NC(=S)Nc2ccccc2F)c2ccccc2n1Cc1ccccc1Cl
COc1ccc(OCC(=O)NS(=O)(=O)c2ccc(Cl)cc2)cc1
COC(=O)CSc1nc(N)c2c3c(sc2n1)C(c1ccccc1)SC(c1ccccc1)C3 (configuration not stated)
COC(=O)Cn1c(CCC(=O)O)ccc1-c1ccccc1
CCN(CC)CCCN(Cc1cc2cc3c(cc2[nH]c1=O)OCO3)C(=S)NCCCN(C)C
COc1ccc(/C=N/NC(=O)c2ccc(Cl)cc2)cc1COC(C)=O
CCOC(=O)c1ccc(NC(=O)N2CCN(Cc3ccccc3)CC2)cc1
Cn1c(=O)c(C(=O)NCCO)c(O)c2ccccc21
CC(=O)N(C)c1ccc(NC(=O)/C=C/c2ccccc2Cl)cc1
CSc1ccc(/C=C/C(=O)OCC(=O)NC(C)C)cc1
COc1ccc(-c2nc3ncccc3o2)cc1NC(=O)c1ccco1
CC1(c2ccc(OCC#N)cc2)C=C(c2ccc(OCC#N)cc2)n2nc(C(F)(F)F)nc2N1 (configuration not stated)
CCN(CC)CCN(Cc1cc2cc3c(cc2[nH]c1=O)OCO3)C(=S)NCc1ccco1
O=[N+]([O-])c1cc(S(=O)(=O)N2CCCC2)ccc1NN=C1CCCCC1
